For the first test, the target named is NUDT18. Nature of the test: pooled miR-30 sensor sort-seq; sequence = guide strand. The conditions noted are these: shRNA.
In turn, TAGTTCAACCAGGTGCAGGATG came in with a sensor-assay potency score (higher = more potent) of -0.826.
The same measure, in the same setting: the figure for TGTCTCGGGCTCACAGTGCAGC is -1.13; for TTGCAGGTCTTCCTCCATCACC it is -1.52.

A further test addresses NUDT8. Described as above. The conditions noted are these: shRNA.
In turn, TGGTCAGCCGGGTCGCACTTGC came in with a sensor-assay potency score (higher = more potent) of -1.47.
On the same count and under the same terms, the figure for TGGGAAACTGACGTCGCCCTTG is -0.952; for TACAGCAGCGCCGGCACCCCAC it is -1.1; for ACCACATCTTGGTCAGCCGGGT it is -1.55.
TTGCGGATCATACACAGGCCGC gave a sensor-assay potency score (higher = more potent) of -1.79.
On the same count and under the same terms, with TTGGTCAGCCGGGTCGCACTTG the figure was -1.16.
Still for that read-out and setting: the figure for TTGTGCCTCCCGGTCAGGCGGC is -1.45; for TTTGCGGATCATACACAGGCCG it is -0.907.
The same measure, in the same setting: with TACACCAGCAAGCACTGGCACC the figure was -1.4.
TCAGCCGGGTCGCACTTGCCGC yielded a sensor-assay potency score (higher = more potent) of -1.59.
Same read-out and setting: with ATCTTGGTCAGCCGGGTCGCAC the figure was -1.97; with TGTGCACCACATCTTGGTCAGC, -0.734.

For the origin of these results see the OligoGym collection.
Note: reference of the scale not given here.
